Key:
hPUF_MT(F856A) = hPUF_MT(F856A) (UniProt Q14671 SEQ:1-349, F856A); experiment: EMSA; conditions: tags: MBP; label: Alexa680 at 5' and 3'; ssRNA
hPUF_MT(F865A) = hPUF_MT(F865A) (UniProt Q14671 SEQ:1-349, F865A); experiment: EMSA; smaller contribution than F856; conditions: tags: MBP; label: Alexa680 at 5' and 3'; ssRNA
[1] = target: T1, hPUF_MT(R5:A_13R)(R5:A_13Y)2(R6:C_13Y)3; experiment: EMSA; 13R about 10 times greater; conditions: label: Alexa680 at 5' and 3'; ssRNA
T1 chain: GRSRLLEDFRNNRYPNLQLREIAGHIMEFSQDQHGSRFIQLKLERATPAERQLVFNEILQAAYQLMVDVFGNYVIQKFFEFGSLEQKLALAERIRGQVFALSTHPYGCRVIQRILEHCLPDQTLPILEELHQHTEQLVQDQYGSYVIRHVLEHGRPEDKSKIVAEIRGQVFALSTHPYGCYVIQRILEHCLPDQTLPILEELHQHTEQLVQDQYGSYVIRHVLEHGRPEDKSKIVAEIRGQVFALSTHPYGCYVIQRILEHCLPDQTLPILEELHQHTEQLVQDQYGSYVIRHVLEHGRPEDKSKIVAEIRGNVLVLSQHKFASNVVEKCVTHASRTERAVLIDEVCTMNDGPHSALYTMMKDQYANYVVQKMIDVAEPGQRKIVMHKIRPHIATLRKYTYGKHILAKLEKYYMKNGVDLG

CCAGAAUUGUAUAUAUUCG
binding signal (hPUF_MT(F856A)): ~0.1 fold of WT | binding signal (hPUF_MT(F865A)): ~0.1 fold of WT

CCAGAAUUGCACACAUAUUCG
binding signal [1]: ~0.1 fold of 13R protein

Reference: patent US11472855, “RNA-binding protein” (Panitch Schwarze Belisario & Nadel LLP)
